Screens from PubChem.
The entries come from a sample that favours hits as a whole.
Pf Dd2 growth – inhibitors of Plasmodium falciparum Dd2 growth. P. falciparum Dd2 growth, SYBR Green, 72 h. Potency, µM (doses to about 28.9 µM), inactives show at the top dose activity, negative = inhibition, usual class: inhibitors. hit rate 4.3% among 120,000. AID 1347417; active = well fitted inhibition curve with a large enough effect;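 note: plate controls were DMSO vehicle for no effect and reference drug for full effect; nearly all actives have a fitted effect of over 65% in size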
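Infected erythrocytes (Dd2, 0.3% parasitemia, 2.5% hematocrit final) are added to compound in RPMI-1640/Albumax II medium, grown 72 h at 37C in low oxygen, then lysed with saponin/Triton-X containing SYBR Green and read by fluorescence.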
* marks the source's active call; other numbers are inactive results; i = inactive; [ ] = remark or other dose. Potency is the fitted concentration of half-maximal effect.

SMILES	Pf Dd2 growth
Cc1ccc(CCN2CCCCC23Cc2ccccc2CN([S+](C)(=O)[O-])C3)cc1 (configuration not stated)	10µM*
COc1ccc(Cn2c(C(=O)O)c(CNCc3ccc(OC)cc3OC)c3ccc(C)cc32)cc1	6.3µM*
COCCNC(=O)C[C@@H]1c2nc(NC(=O)c3ccco3)sc2C[C@@H]2[C@](C)(CO)[C@H](O)CC[C@]21C	i
Cc1cc2nc3n(c(=O)c2n1CC(=O)Nc1cccc(C(F)(F)F)c1)CCC3	-8%
CC[C@H]1CN(C(=O)Nc2cccc(C(F)(F)F)c2)CC[C@H]1CC(=O)NCc1ccco1	1%
CC1(CNC(=O)c2ccoc2)CCOCC1	18%
C[S+](=O)([O-])N1Cc2ccccc2CC2(CCN(CC3CCCCC3)CC2)C1	-21%
CN1CCC2(CC1)Cc1ccccc1CN([S+](C)(=O)[O-])C2	-27%
Cc1ccc(CN2C(=O)NC3(CCN(C(=O)c4ccc(C#N)cc4)CC3)C2=O)cc1	-1%
Cc1noc(C)c1C(=O)N1CCN(S(=O)(=O)c2ccc(Cl)nc2)C(=O)C1	-1%
COc1ccc(C2CC(=O)c3c([nH]c(C(=O)OC4CCCCCC4)c3C)C2)cc1OC (configuration not stated)	10µM*
COc1cc(F)c(C(=O)N2C[C@@H](C(=O)O)[C@H](c3ccccc3)C2)c(F)c1	-11%
CCC(CC)c1cc([C@H]2CN3CC[C@H]2C[C@@H]3COC(=O)Nc2ccccc2)nc(-c2ccncc2)n1	-13%
CCOc1cccc(CN2CC(c3nc(Cc4cccnc4)no3)C2)c1	-24%
CN(Cc1ccccc1)C(=O)[C@H]1O[C@H](CCN2CCN(Cc3ccccc3)CC2)CC[C@@H]1O	4.5µM*
CC(C(=O)NCc1ccco1)C1CCOCC1 (configuration not stated)	9%
CN1CC(=O)N(C2CCCNC2)Cc2c1ncnc2N1CCN(c2ncccn2)CC1 (configuration not stated)	6%
Cc1nc(-c2ccco2)cc([C@H]2CN3CC[C@H]2C[C@@H]3CNC2CCOCC2)n1	11µM*
CNC(=O)[C@@H]1CN(C(=O)c2n[nH]c3ccccc23)C[C@H]1c1nc(C)no1	26%
CC(C)NC(=O)C[C@@H]1O[C@H](CNC(=O)Nc2ccccc2)[C@@H](O)[C@H]1O	10%[44.1 µM]
Cc1ccc(OCc2ccc(C(=O)N3C[C@H](C4CC4)[C@@H](N)C3)cc2)cc1	10µM*
COc1cccc(NC(=O)NC[C@@H]2C=C(C)[C@H](CC(=O)N3CCN(c4ccccn4)CC3)C[C@H]2C(C)C)c1	13µM*
Cc1ccc(-c2noc([C@@H]3Cc4nc[nH]c4CN3CC3CCCCC3)n2)cc1	-13%[44.1 µM]
O=C(Nc1nc2n(n1)C(c1ccc(F)cc1)C=C(c1ccccc1)N2)c1cccc([N+](=O)[O-])c1 (configuration not stated)	3.2µM*
Cc1c(NC(=O)c2ccc(N3CCC(C)CC3)c([N+](=O)[O-])c2)cccc1-c1nc2ccccc2o1	-3%
SMILES	Pf Dd2 growth
Cc1ccccc1CN1CCc2nc(N3CCN(c4ncccn4)CC3)ncc2C1	8.9µM*
CCOc1ccc(C(=O)N2C[C@@H](COC)[C@H](C(N)=O)C2)cc1	-1%
CCN1CCCCC12Cc1ccccc1CN(C(=O)C1CCN(C)CC1)C2 (configuration not stated)	-17%
CCOc1ccc(NC(=O)Cn2c(N3CCN(c4ccccc4)CC3)nc(C)cc2=O)cc1	i
c1ccc(CN2CCNc3cc(Nc4ccc(N5CCOCC5)cc4)ncc3C2)cc1	11µM*
CCNC(=O)N1CCCN(C)c2ccccc21	6%
CCNC(=O)N1CC(c2nnc(C(C)C)o2)C2(CCOCC2)C1 (configuration not stated)	46%
O=C(NCCCN1CCOCC1)c1c(OCC2CC2)cc(=O)n2c1CCOCC2	11%
Cc1ccc(C2Cn3nnc(C(=O)N4CCC(C(=O)NCc5ccccc5F)CC4)c3CO2)cc1 (configuration not stated)	-10%
Cc1ccccc1C(=O)NC1CCN(c2cc(-c3ccccc3)[nH]n2)CC1	i
N#Cc1ccc(-n2nc(C3CCOCC3)nc2C2(C(N)=O)CC2)cc1	-2%
Cc1cccc(NC(=O)C2c3ccccc3C(=O)N(CC(C)C)C23CCCC3)n1 (configuration not stated)	3.5µM*
O=C(NC[C@H]1OC[C@@H](N(Cc2ccccc2)Cc2ccccc2)[C@@H]1O)Nc1ccccc1	i
N#Cc1ccccc1CN1CCc2nc(N3CCc4ccccc4C3)[nH]c(=O)c2CC1	-1%[5.79 µM]
CCOc1ccc(NC(=O)CSc2nc(-c3cccc(Cl)c3)nc3c2Cc2c(CO)cnc(C)c2O3)cc1	7%
Cc1nnc2n1CCC(N(C)C(=O)CCc1c[nH]c3ccccc13)CC2 (configuration not stated)	i
C#C[C@H]1CN2CC[C@H]1C[C@@H]2CNCc1cccc(C#N)c1	14µM*
Cc1ccc(S(=O)(=O)C(CNC(=O)Cc2ccc(Cl)cc2)c2cccs2)cc1 (configuration not stated)	2%
COCCn1cc(CN2CCN(Cc3ccccc3F)CC2)ccc1=O	22%
CCN(CC)C[C@H]1CN2CC[C@H]1C[C@@H]2CNS(=O)(=O)c1ccc(Cl)cc1	-15%[44.1 µM]
O=c1c2nc(-c3ccncc3)ccc2ncn1-c1ccccc1	-17%[44.1 µM]
Cc1cccc(CN2CCc3nc(N4CCN(c5ccccn5)CC4)ncc3C2)c1	i
O=C(COc1ccccc1)NCC1(COc2ccccc2)C[C@@H](O)[C@@H](O)C1 (some centres not stated)	-17%[44.1 µM]
O=C(O)C1CCc2nnc(C3CCN(C(=O)c4cccc(Cl)c4)C3)n21 (configuration not stated)	18%
CCS(=O)(=O)Nc1ccc(C2(C(=O)NCc3ccccc3F)CCCCC2)cc1	i
SMILES	Pf Dd2 growth
COc1cccc(CN2CCCC(Nc3cc(N)ncn3)C2)c1 (configuration not stated)	-19%
COCCNC(=O)C1COC2(CCN(C(=O)c3ccccc3C)CC2)N1C(=O)c1cccc(OC)c1 (configuration not stated)	0%
COC(=O)[C@H]1CN(C(=O)c2cccnc2)CCN1C(=O)C1CCCCC1	i
CC(=O)Nc1ccc(CN2CCC3(CC2)NC(=O)c2ccccc2O3)cc1	i
COc1ccc(OC)c(CN2CCNc3cnc(Nc4cccnc4)cc3C2)c1	i
CCN(CC)CCCNC(=O)c1ccc2c(c1)N(Cc1c(F)cccc1Cl)C(=O)c1ccccc1S2	0.45µM*
C=CCNC(=O)[C@@H]1CCCC[C@@H]1C(=O)N1CCn2nc(C(=O)O)cc2C1	0%
CNCC(=O)N1CCCC(N2CCN(Cc3ccc4c(c3)OCO4)CC2)C1 (configuration not stated)	-4%
COc1ccc([N+](=O)[O-])c(N2CC3CCC(C2)N3CC(F)(F)F)n1	-1%
CN1CC(c2ccccc2)CC2(CCN(C(=O)C3CCOCC3)CC2)C1 (configuration not stated)	-9%
CCC1c2nccn2CCCN1C(=O)CCc1c(C)noc1C (configuration not stated)	-23%
Cc1ccsc1C(=O)N1CCOc2ccc(CN3CCc4ccccc4C3)cc2C1	7.9µM*
CC(C)(C)n1nnnc1C1CC2(CCOCC2)C(=O)N1CCc1nc2ccccc2[nH]1 (configuration not stated)	i
CCC(CC)c1cc([C@H]2CN3CC[C@H]2C[C@@H]3CNC(=O)COc2ccccc2)nc(-c2ccncc2)n1	0.45µM*
